Source: PubChem BioAssay AID1259313 (Sanford-Burnham Center for Chemical Genomics, 2017)
The campaign covered roughly 340,000 compounds. About 8,500 (2.5%) were called active.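 The calls were made as follows: active = melting temperature shift of at least 10% of the positive control shift, at one fixed dose; inactive = the rest.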 Only a selection was taken, and actives are over-represented in it overall.

Each compound was assayed on Glutamate receptor ionotropic, NMDA 3A (GRIN3A) ligand-binding domain (assay: binders of NR3A ligand-binding domain, primary screen, biophysical, differential scanning fluorimetry, uHTS (AID 1259313)). Conditions: NR3A LBD differential scanning fluorimetry, at 25 µM, stronger effect = higher value, 0% = protein alone, 100% = glycine-bound protein.

SMILES	Tm shift relative to glycine control
Cn1c(SCC(=O)Nc2cccc(NC(=O)c3cccs3)c2)nnc1-c1ccncc1	2.57% (inactive)
CCCc1nc(SCC(=O)Nc2ccc(S(=O)(=O)N(C)C)cc2)c2ccccc2n1	17.5% (active)
Clc1ccc2nc(CSc3ccccc3)cn2c1	0.36% (inactive)
CN(C)Cc1c(C(=O)N/N=C/c2ccccc2OCc2ccc(F)cc2)nnn1-c1nonc1N	2.67% (inactive)
CCCCN(C)C(=O)C1CCN(Cc2ccccn2)CC1	1.37% (inactive)
Cc1ccsc1C1C(C#N)=C(N)OC2=C1C(=O)CC(C)(C)C2 (configuration not stated)	-2.21% (inactive)
Cc1cc(C)cc(NC(=O)c2cccc(NC(=O)C3C4CC5OC(=O)C3C5C4)c2)c1 (configuration not stated)	3.21% (inactive)
O=C(Nc1cccc(Br)c1)c1ccc2snnc2c1	-4.74% (inactive)
CCCC(=O)NC(=S)Nc1ccc(CN2CCOCC2)cc1	1.2% (inactive)
COC(=O)c1nc(NC(=O)c2ccccc2)n[nH]1	-2.48% (inactive)
O=S(=O)(Nc1n[nH]c(C(F)(F)F)n1)c1ccccc1	-16.9% (inactive)
O=C(COc1ncnc2c(Cl)cc(Cl)cc12)N1CCN(S(=O)(=O)c2ccccc2)CC1	-7.02% (inactive)
CC(C)n1cnc2c(Nc3cccc(Cl)c3)nc(N(CCO)CCCO)nc21	1.29% (inactive)
CC(C)NC(=O)C(=O)NCCCOC(C)C	18.7% (active)
C/C=C(/C)C(=O)O[C@@H]1c2cc3c(c4c2[C@@]2(CO4)C(=O)C(OC)=C(OC)C=C2C[C@@H](C)[C@H]1C)OCO3	0.32% (inactive)
COC(C(=O)NCc1ccccc1C)c1ccccc1 (configuration not stated)	-0.62% (inactive)
COc1ccc(/C=C2/C(=O)N(c3ccccc3)N=C2C)c(OC)c1	-4.6% (inactive)
O=C(Nc1ccc(OC(F)(F)F)cc1)c1ccc2c(c1)no[n+]2[O-]	-3.76% (inactive)
Oc1ccc(-c2cccc(-c3ccc(O)cc3)c2)cc1	31.9% (active)
O=C(Nc1ccc2oc(-c3ccccc3F)nc2c1)c1ccco1	-4.92% (inactive)
Nc1cc2c(cc1Br)-c1ccc(F)cc1C2=O	-2.14% (inactive)
O=C(Nc1ccc(C(F)(F)F)cc1)c1cccc(-n2cnnn2)c1	-5.14% (inactive)
Cc1noc(C)c1S(=O)(=O)Nc1ccc(C(=O)N2CCN(c3ccc(F)cc3)CC2)cc1	-0.58% (inactive)

SMILES	Tm shift relative to glycine control
COc1ccc(CCNC(=O)CN2C(=O)CCSc3ccccc32)c(OC)c1	-7.1% (inactive)
COc1ccc(C)cc1Nc1n[n+](-c2ccccc2)c(-c2cccc(Cl)c2Cl)s1	4.85% (inactive)
S=c1[nH]nc(-c2cccs2)n1/N=C/c1cn(-c2ccccc2)nc1-c1ccc(Cl)cc1	15.2% (active)
S=C1NC(c2ccccc2)=NCN1c1ccc(Br)cc1	-1.51% (inactive)
CCCC1=Nc2cc(C(=O)NCc3ccco3)ccc2Sc2ccccc21	-20.6% (inactive)
CC1CN(c2cc(=O)n(-c3cccc(Br)c3)c(=O)[nH]2)CC(C)O1 (configuration not stated)	0.6% (inactive)
Cc1ccc(C2=NN(C)c3nc4ccccc4n3C2)cc1	-0.88% (inactive)
O=C(O)c1cc2ccccc2c(=O)s1	-0.71% (inactive)
O=C(CN1CCN(c2ccc(F)cc2)CC1)Nc1cccc(C(F)(F)F)c1	-4.33% (inactive)
CCN(CC)S(=O)(=O)c1ccc(NC(=O)c2cccnc2Cl)c(NC(=O)c2cccnc2Cl)c1	-0.78% (inactive)
O=C(Cn1c(-c2cscn2)nc2ccccc21)Nc1ccc(Cl)cc1	-2.29% (inactive)
Cc1cccc(NC(=O)CCn2c(=O)oc3ccccc32)c1	-0.8% (inactive)
COc1ccc(OC)c(Nc2nc(-c3ccc(O)c(O)c3)cs2)c1	19% (active)
O=S(=O)(NC1CCCCC1N1CCN(c2ccccc2F)CC1)c1ccccc1 (configuration not stated)	-1.62% (inactive)
COc1ccc(OC)c(C2C3=C(N=c4s/c(=C\c5cccc(O)c5)c(=O)n42)c2ccccc2CC3)c1 (configuration not stated)	17.9% (active)
CCCCNC(=O)CSc1nc2ccc(NC(=O)CSc3nnc(COc4ccccc4C)n3C)cc2s1	-6% (inactive)
COc1ccccc1C(=O)NC(=O)COC(=O)C1CC1	-1.81% (inactive)
COCCOC(=O)C1=C(C)N=c2s/c(=C\c3cccs3)c(=O)n2C1c1cccs1 (configuration not stated)	-1.71% (inactive)
COc1ccc(S(=O)(=O)Nc2ccc3cn[nH]c3c2)cc1[N+](=O)[O-]	-8.84% (inactive)
O=C(C[n+]1ccc2c(c1)nnn2-c1ccccc1)c1ccc(Cl)cc1	-2.3% (inactive)
COc1ccc(C(c2nnnn2Cc2cccs2)N2CCN(c3ccccc3)CC2)cc1OC (configuration not stated)	0% (inactive)
O=C(CCN1C(=O)C2CCCCC2C1=O)Nc1ccc(OC(F)F)cc1 (configuration not stated)	2.89% (inactive)
CC(=O)Nc1ccc(S(=O)(=O)NC(C)C(=O)OCC(=O)NC2CCCC2)cc1 (configuration not stated)	0.79% (inactive)

SMILES	Tm shift relative to glycine control
Cc1cc(C)cc(OCC(=O)OCC(=O)NC2CCCC2)c1	1.75% (inactive)
COc1ccc(C(=O)CC(=O)C(=O)Nc2cc([N+](=O)[O-])ccc2OC)cc1	2.73% (inactive)
Cc1ccc(NC(=O)Cn2nnc(C(=O)NCc3ccco3)c2N)c(C)c1	1.53% (inactive)
Cc1cc(O)cc(O)c1C(=O)Cc1cnn(-c2ccccc2)c1	13.1% (active)
Cc1cccc(N=C2NC(=O)CS2)c1C	5.95% (inactive)
Cn1nnnc1SCC(=O)N1CCN(Cc2ccccc2)CC1	0.27% (inactive)
O=C(NCc1ccccc1Cl)C1CCN(S(=O)(=O)c2cccc3nonc23)CC1	2.6% (inactive)
Clc1ccc(Nc2ccc3ccccc3n2)cc1	45% (active)
S=c1[nH]nc(-c2ccncc2)n1/N=C/c1ccccc1Cl	-1.38% (inactive)
O=C1OCCN1C(=O)[C@H]1[C@H](c2ccc(Cl)cc2)C(c2cccc(Cl)c2)=NN1c1ccc(Br)cc1	18.1% (active)
CCOC(=O)c1ccc(-c2ccc(C(=O)Nc3cccnc3)o2)cc1	-18.8% (inactive)
OC(C#CCN1CCOCC1)(c1ccccc1)C1CCCCC1 (configuration not stated)	0.88% (inactive)
COC(=O)c1c(NC(=O)CN(c2ccc(C)c(C)c2)S(C)(=O)=O)sc2c1CCCC2	-7.55% (inactive)
Cc1ccc(-c2csc(-c3c[nH]c4ccccc34)n2)cc1	25.6% (active)
CC(C)(C)C(=O)Nc1cccc(-c2ccc[nH]2)n1	11.2% (active)
CC(C)c1cc(CN2CCOCC2)cc(C(C)C)c1O	-0.77% (inactive)
COc1ccc(CCNC(=O)CCNS(=O)(=O)c2cc(Br)cnc2N)cc1OC	11% (active)
CSc1ncccc1C(=O)Nc1nc2ccc(F)cc2s1	11.6% (active)
Nc1cc(N)nc(SCC(=O)Nc2cccc(S(=O)(=O)N3CCCCC3)c2)n1	-2.96% (inactive)
Cc1ccc(-n2nc3cc(C)c(NC(=O)c4cccnc4)cc3n2)cc1	-2.09% (inactive)
O=C(COc1nsnc1N1CCOCC1)Nc1ccccc1Cl	1.49% (inactive)
CCOc1ccc2nc(Nc3nc4ccc(NC(C)=O)cc4s3)sc2c1	25.2% (active)
O=C(O)CSc1c2c(nc3cc(C(=O)Nc4cccc(C(F)(F)F)c4)ccc13)CCCC2	-1.44% (inactive)

SMILES	Tm shift relative to glycine control
COc1ccc(CN2CN(C(C)C)CSC2=S)cc1	1.51% (inactive)
CN(C(=O)Cn1nnc(-c2ccc(F)cc2)n1)C1CCS(=O)(=O)C1 (configuration not stated)	0.08% (inactive)
COc1cccc(-n2c(SCC(=O)c3c[nH]c4ccccc34)nc3ccccc3c2=O)c1	8.21% (inactive)
CC1CN(c2cc(=O)n(Cc3ccc(F)cc3)c(=O)[nH]2)CC(C)O1 (configuration not stated)	-2.45% (inactive)
CC1CC1C(=O)OCC(=O)c1c(N)n(C)c(=O)n(C)c1=O (configuration not stated)	-0.75% (inactive)
O=C(Nc1ccc(NC(=O)c2cccs2)cc1)c1ccc2ccccc2c1	25.1% (active)
CCN1C(=O)C(CC(=O)Nc2cc(C)ccc2C)SC1=Nc1ccc(S(N)(=O)=O)cc1 (configuration not stated)	14.2% (active)
CCOC(=O)c1nc(N)sc1C(=O)OCC	17.7% (active)
CC(C)C(=O)Nc1cccc(C(=O)Nc2ccc3c(c2)OCO3)c1	-22.3% (inactive)
COc1cccc(N2CC(C(=O)NCc3n[nH]c(=O)c4ccccc34)CC2=O)c1 (configuration not stated)	-0.43% (inactive)
CCOc1ccc(NC(=O)CN(C)C(=O)CSc2ccccc2)cc1OCC	-0.35% (inactive)
CCc1ccc2nc3sc(C(=O)Nc4nnc(CC)s4)c(N)c3cc2c1	2.24% (inactive)
Cc1cc(NC(=O)Nc2ccc(Cl)cc2)n(-c2ccccc2)n1	3.84% (inactive)
CC(=O)N1CCN(CC(=O)Nc2ccc(SC(F)F)cc2)CC1	-2.44% (inactive)
CC(C)=CCc1ccc(O)c(=O)cc1C(C)C	-5.18% (inactive)
C#CCOCCOCCOCCNc1nc(N2CCN(C(=O)[C@H](CCCCN)n3cc(CCC(=O)O)nn3)CC2)nc(N2CCN(C(=O)[C@H](CCCCN)n3cc(CC(C)O)nn3)CC2)n1 (some centres not stated)	1.78% (inactive)
COc1cc(/C=N/O)cc(Br)c1OCc1cccc(Cl)c1	9.46% (inactive)
O=C(COC(=O)CSc1nnc(-c2ccc(Cl)cc2)o1)Nc1cc(Cl)cc(Cl)c1	19.4% (active)
CN(C)/C=C(/C(=O)c1ccccc1)S(=O)(=O)c1ccc(Cl)cc1	-1.01% (inactive)
CCOC(=O)C1=C(CN2CCCCCC2)NC(=O)NC1c1cccc([N+](=O)[O-])c1 (configuration not stated)	0.15% (inactive)
CCN1C(=O)[C@H]2[C@@H](c3ccc(SC4CCCCC4)c(OC)c3)N[C@@](Cc3ccccc3)(C(=O)OC)[C@H]2C1=O	15.5% (active)
CN(C)S(=O)(=O)c1ccc(C(=O)NCC2(N3CCOCC3)CCCCC2)cc1	-0.34% (inactive)
COc1cc2ccccc2cc1C(=O)Nc1ccncc1	-12.5% (inactive)
